Most compounds without a hit are left out; they make up all but 1.6% or so of the library.
KCNQ2 block – KCNQ2 (rat) channel inhibition; CHO-K1 KCNQ2, FluxOR thallium flux, 20 min; stronger effect = lower value; O88943; B-score at 10 µM; 310,000 tested, 1.1% active;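 active means fluorescence ratio B-score at most minus 3 library SDs, with starting brightness B-score within 2 library SDs, cut at about -5.5 in these data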
KCNQ2 pot – KCNQ2 (rat) channel potentiation | O88943 | CHO-K1 KCNQ2, FluxOR thallium flux fluorescence; stronger effect = higher value | B-score at 10 µM | 310,000 tested, 0.54% active | AID 2239;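 active means fluorescence ratio B-score at least 3 SD of library B-scores, with initial fluorescence B-score within 3 of them, cut at about 5.3 in these data; same plate scores as AID 2156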;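 further: B-score of peak minus minimum over baseline fluorescence ratio after K+ and Tl+ stimulus; positive B-score means potentiation of KCNQ2 with more thallium influx and brighter signal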
Kir21 confirm – confirmation of mouse Kir2.1 potassium channel inhibitors. shares compounds with KCNQ2 pot. 2,300 tested, 41% active. Kir2.1-expressing cells, FluxOR thallium flux fluorescence; stronger effect = lower value. Tl flux remaining, % of negative control (stronger effect = lower value), % at 10 µM;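 active means Primary-screen hit whose thallium flux fell at least 3 control SD below untreated wells in both duplicates, with normal baseline fluorescence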;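 further: 0% = blank wells without stimulus and 100% = stimulated no-compound controls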
Target sequence (P35561 whole entry, looked up): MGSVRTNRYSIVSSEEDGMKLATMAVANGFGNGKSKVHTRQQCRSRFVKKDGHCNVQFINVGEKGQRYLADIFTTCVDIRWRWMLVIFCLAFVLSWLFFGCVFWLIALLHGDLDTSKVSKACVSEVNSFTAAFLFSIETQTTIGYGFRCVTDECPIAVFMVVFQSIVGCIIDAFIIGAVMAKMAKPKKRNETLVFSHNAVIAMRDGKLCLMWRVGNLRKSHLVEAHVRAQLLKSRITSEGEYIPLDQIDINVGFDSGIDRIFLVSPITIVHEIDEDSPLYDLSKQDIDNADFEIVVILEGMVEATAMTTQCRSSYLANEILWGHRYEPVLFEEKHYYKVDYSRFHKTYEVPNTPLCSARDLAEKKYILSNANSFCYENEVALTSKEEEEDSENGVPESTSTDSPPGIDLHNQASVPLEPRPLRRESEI
HEK293 ctr – alters thallium flux in parental HEK293 cells, Kir2.1 counter-screen; shares compounds with KCNQ2 pot; FluxOR thallium flux fluorescence; 0% = unstimulated blank wells; FluxOR signal as % of negative control (100 = no effect), % at 10 µM; 2,300 tested, 19% active;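 active means dye signal at least 3 control SD above or below untreated wells in both duplicates, raw fluorescence within 3, either direction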;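 further: percent is based on the flux ratio of peak minus minimum fluorescence over baseline F0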
CHO-K1 ctr – parental CHO-K1 activity in KCNQ2 potentiator counter-screen | activity increase over 3SD of controls, % at 10 µM | shares compounds with KCNQ2 pot | 1,200 tested, 43% active | parental CHO-K1 cells, FluxOR thallium flux fluorescence; zero = vehicle mean+3SD, 100% = vehicle-minus-blank window;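 active means signal rise of at least 3 SD above the untreated control mean, in both duplicate wells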;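 further: counter screen of KCNQ2 potentiator hits so any rise reflects channel-independent effects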
KCNQ1 sel pot – selectivity of KCNQ2 potentiators: effect on human KCNQ1. shares compounds with KCNQ2 pot. CHO KCNQ1 stable, FluxOR thallium flux fluorescence; beyond 3SD, as % of vehicle-control signal. activation over 3SD threshold, % at 10 µM. 1,200 tested, 28% active. AID 2283;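 active means fluorescence ratio rise of at least 3 SD of vehicle wells above their mean, in both replicate wells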;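 further: 0% = vehicle mean plus 3 SD and 100% = vehicle minus unstimulated blank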
KCNQ2 pot conf – rat KCNQ2 channel potentiator confirmation. shares compounds with KCNQ2 pot. CHO-KCNQ2 cells, FluxOR thallium flux fluorescence. potentiation, less the hit threshold, % at 10 µM. 1,200 tested, 68% active;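 active means fluorescence ratio rising 3 SD or more over the vehicle control mean in both replicates, plus primary screen hit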;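 further: peak minus minimum thallium fluorescence divided by baseline after K/Tl stimulus; 0% = vehicle mean plus 3 SD and 100% = vehicle minus unstimulated blank difference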
Kir21 spec – selectivity of KCNQ2 potentiators: effect on mouse Kir2.1 | HEK293 Kir2.1, FluxOR thallium flux fluorescence | shares compounds with KCNQ2 pot | 1,200 tested, 2% active | activity over 3SD threshold, % at 10 µM;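 active means fluorescence ratio rise of at least 3 SD above the vehicle-control mean, seen in both replicates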;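 further: 0% = vehicle mean plus 3 SD and 100% = vehicle minus no-stimulus blank window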
KCNQ2 W236L pot – rat KCNQ2 W236L mutant potentiation by KCNQ2 potentiators; shares compounds with KCNQ2 pot; CHO KCNQ2-W236L, automated patch clamp current; current increase over 3SD of negative controls (%), stronger effect = higher value, % at 25 µM; 940 tested, 10% active;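 active means current increase at least 3 SD of the untreated controls above them in both duplicate recordings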
Numbers without * were called inactive; i = inactive; . = not tested or not shown.

SMILES	KCNQ2 block	KCNQ2 pot	Kir21 confirm	HEK293 ctr	others
CC(C)(C)C1=NN(C(=O)c2ccccc2)C(O)(C(C)(C)C)C1 (centres undefined)	i	.	.	.
COC(=O)C1CN(S(=O)(=O)c2cc(OC)ccc2OC)CCS1 (centres undefined)	i	0.05	.	.
O=c1oc(-c2ccccc2)cc(Cl)c1Cl	i	.	.	.
CCCCN(CCCC)c1nc(OC)nc(-n2nnc(C(C)=O)c2C)n1	i	8*	i	i	CHO-K1 ctr=-12;KCNQ1 sel pot=-8;KCNQ2 pot conf=-8;Kir21 spec=-43;KCNQ2 W236L pot=i
NC(=O)CSc1ccc(F)cc1	i	.	.	.
O=C(CC1CC2CCC1C2)NCc1cccs1 (centres undefined)	i	5.3*	i	i	CHO-K1 ctr=-18;KCNQ1 sel pot=27*;KCNQ2 pot conf=13*;Kir21 spec=-36;KCNQ2 W236L pot=i
C1=C(CCNCC2CC2)CCCC1	i	1.2	.	.
CC(C)c1ccc(C(C)NCCS(=O)(=O)c2ccc(Cl)cc2)cc1 (centres undefined)	i	.	56%*	i
CSc1nc2c(c(=O)[nH]1)C(c1ccc(Cl)cc1)CC(=O)N2 (centres undefined)	i	.	i	i
c1ccc(CNCCC(Cc2ccccc2)c2ccco2)cc1 (centres undefined)	i	.	17%*	74%*
Cc1ccc(CNC(=O)CCc2nnc(Cc3ccc(-c4ccccc4)cc3)o2)o1	i	1.4	.	.
Cc1cccc(NC(=O)NC2CCCCCCC2)c1C	i	0.03	.	.
Cn1c(=O)c(C(=O)NCCc2ccccc2)c(O)c2ccccc21	i	.	.	.
COc1ccccc1C(CCN(Cc1cccs1)C(C)=O)c1ccco1 (centres undefined)	i	.	.	.
CCN(CCNCC(O)COCc1ccc(Cl)cc1)c1cccc(C)c1 (centres undefined)	i	.	36%*	i
O=C(NCc1ccco1)c1ccccc1-c1ccc(C(F)(F)F)cc1	i	6.1*	i	i	CHO-K1 ctr=-8;KCNQ1 sel pot=23*;KCNQ2 pot conf=1.0*;Kir21 spec=-39;KCNQ2 W236L pot=i
CC(=O)NNS(=O)(=O)c1ccc(-c2cc(C(F)(F)F)n(C)n2)s1	i	.	.	.
C=CCN(CC=C)C(=S)NC(=O)c1ccc(-c2ccccc2)cc1	i	7.3*	i	420%*	CHO-K1 ctr=-3;KCNQ1 sel pot=22*;KCNQ2 pot conf=89*;Kir21 spec=-4;KCNQ2 W236L pot=i
O=C(O)CC(C(=O)Nc1ccc(Cl)cc1)N1CCCCCC1 (centres undefined)	i	.	.	.
NC(=O)SCC(=O)Nc1cccc(Cl)c1	i	7.7*	i	i	CHO-K1 ctr=16*;KCNQ1 sel pot=-6;KCNQ2 pot conf=12*;Kir21 spec=-44;KCNQ2 W236L pot=i
COc1ccc(CNC(=O)COC(=O)c2ccc(OCc3c(C)noc3C)cc2)cc1OC	i	0.44	.	.
CC(CCc1ccc(O)cc1)NC1c2ccccc2-c2ccccc21 (centres undefined)	i	2.8	33%*	i
Cc1ccc(NC(=O)CCC(=O)NNC(=S)Nc2ccc(F)cc2F)cc1C	i	1.1	.	.
CCOC(=O)C1(Cc2ccc(Cl)cc2)CCN(C(=O)c2cnc(C)cn2)CC1	i	0.44	.	.
CN(C)CC/C=C1\c2ccccc2Sc2ccc(Cl)cc21	i	0.23	26%*	i
SMILES	KCNQ2 block	KCNQ2 pot	Kir21 confirm	HEK293 ctr	others
CN(C(=O)Nc1ccccc1)C1CCCCC1	i	0.2	.	.
Oc1ccc(Br)cc1C1Nc2ccccc2S1 (centres undefined)	i	.	.	.
CC(=O)Nc1cccc(NC(=O)C2CC(=O)N(CCc3ccc(F)cc3)C2)c1 (centres undefined)	i	.	.	.
O=C(CSc1cc(Cl)ccc1Cl)NC1CCCC1	i	0.74	.	.
Cc1ccccc1OCC(=O)Nc1ccccc1N1CCOCC1	-6.5*	-6.5	50%*	i
COc1ccc(OC2CCN(S(=O)(=O)c3cccc(F)c3)CC2)cc1	i	.	.	.
CCC(C(=O)Nc1cccnc1)n1c(=O)[nH]c2ccccc2c1=O (centres undefined)	i	1.7	.	.
CCc1nc(C)cn1S(=O)(=O)c1cc(Cl)c(OC)cc1Cl	i	0.58	58%*	i
CC/C(=N/NC(=O)c1ccc2c(c1)OCO2)c1ccccc1O	i	7.9*	i	i	CHO-K1 ctr=-12;KCNQ1 sel pot=-20;KCNQ2 pot conf=16*;Kir21 spec=-31;KCNQ2 W236L pot=i
COc1cc2c(cc1OC)C(C)N(S(=O)(=O)c1cccs1)CC2 (centres undefined)	i	1.2	.	.
COc1cc(/C=C2\SC(=S)N(N(C)c3ccccc3)C2=O)ccc1O	i	.	.	.
Cc1ccc(N2CC(C(=O)Nc3nnc(SCC(=O)N4CCOCC4)s3)CC2=O)cc1 (centres undefined)	i	0.68	.	.
C(=C\c1ccccc1)/CSc1nnc(-c2ccccn2)n1Cc1ccco1	-5.8*	-5.8	60%*	i
Cc1nc(N2CCN(S(=O)(=O)c3ccccc3C#N)CC2)c2c(-c3cccs3)csc2n1	i	.	.	.
O=C1C2CCCN2C(=O)N1CCCN1CCN(c2cccc(Br)c2)CC1 (centres undefined)	i	.	.	.
COc1cc(/C=C2\SC(=S)NC2=O)ccc1OS(=O)(=O)c1ccccc1	i	41*	i	i	CHO-K1 ctr=-7;KCNQ1 sel pot=-12;KCNQ2 pot conf=91*;Kir21 spec=-44;KCNQ2 W236L pot=i
COc1ccc(-c2csc(NC(=S)NC(=O)c3cc4ccccc4o3)n2)cc1Br	i	2.8	.	.
Cc1onc(-c2ccccc2)c1CNS(=O)(=O)c1cccc(Br)c1	i	0.46	52%*	i
CCCNc1nc(C)cc(-c2cc(C(=O)NC3CCCC3)on2)n1	i	.	.	.
COc1ccc(Cc2nc3ccccc3[nH]2)cc1OC	i	.	.	.
CC(C)CC(NS(=O)(=O)OCC(Cl)(Cl)Cl)c1ccccc1 (centres undefined)	i	.	.	.
COC(=O)CCCCC1SCC(NC(=O)c2ccccc2)C1=O (centres undefined)	i	1.4	.	.
O=C(NC1CCN(Cc2ccccc2)CC1)c1ccccc1OCc1ccccc1Cl	i	.	73%*	i
COC(=O)c1c(NC(=O)C2CC(=O)NN2Cc2ccccc2)sc(C)c1C (centres undefined)	i	.	.	.
CC1=NNC(=O)C1CC(=O)N/N=C/C=C/c1ccccc1 (centres undefined)	i	8.8*	i	i	CHO-K1 ctr=-10;KCNQ1 sel pot=-21;KCNQ2 pot conf=-14;Kir21 spec=-37

Compound activity from PubChem.
